Results from PubChem BioAssay AID873 (PCMD, 2007).
Out of some 210,000 compounds screened, about 1,300 (0.62%) were called active.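 Rule for the calls: active = inhibition of 40% or more; inactive = the rest.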 The list comes from a sample in which actives are over-represented; it also holds similar structures and randomly drawn compounds.

Biological target: Kallikrein-5 (Homo sapiens) (UniProt Q9Y337)
Experiment: inhibition of kallikrein 5 (hK5) activity – biochemical, 1536-well, primary screen (AID 873);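 note: 0% = enzyme controls without compound and 100% = no-enzyme blanks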
Conditions: recombinant hK5, fluorogenic AMC substrate cleavage; at 5 µM; active compounds read high

Kallikrein-5 (Homo sapiens), sequence (Q9Y337 67-293 limits assumed): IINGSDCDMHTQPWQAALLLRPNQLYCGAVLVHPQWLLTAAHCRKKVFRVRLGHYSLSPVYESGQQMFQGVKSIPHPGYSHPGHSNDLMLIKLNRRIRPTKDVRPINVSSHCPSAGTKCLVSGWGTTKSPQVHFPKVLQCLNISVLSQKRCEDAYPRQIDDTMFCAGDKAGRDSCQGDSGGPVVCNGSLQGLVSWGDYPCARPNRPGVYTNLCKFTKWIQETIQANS

inhibition, inactive:
CC(=O)c1ccc2c(c1)OCCOCCOc1ccc(C(C)=O)cc1OCCOCCO2 -1.51%, Cc1ccc(N2C(=O)CC(Nc3cccc4ccccc34)C2=O)cc1 (stereo unspecified) 0.34%, O=C(Nc1ccccc1F)c1ccccc1-c1ccccc1 -10.7%, COc1ccc2oc(C)c(NC(C)=O)c2c1 -13.5%, O=C(NCc1cccnc1)C(=O)Nc1nc(-c2ccccc2)cs1 -0.27%, COC(=O)C1=C(C)NC(=O)NC1/C=C/c1ccccc1 (stereo unspecified) -24.4%, O=C(NN1C(=O)C2C3C=CC(C4CC34)C2C1=O)c1ccc(Cl)cc1 (stereo unspecified) -4.1%, COc1ccc(CC2(CO)CCN(Cc3cnn(C)c3)CC2)cc1 5.76%, Cc1cccc(NC(=S)Nc2ccc(Br)cc2)c1 3.76%, Cc1[nH]n(C)c(=O)c1C(=O)c1c(-c2c(Cl)cccc2Cl)noc1C 5.65%, COC(=O)CNc1nc(Cl)nc(N2CCC(C)CC2)n1 -2.61%, C/C(Cc1ccccc1)=N\NC(=O)CNC(=O)c1ccc2c(c1)OCCO2 -2.98%, COc1ccc(NS(=O)(=O)c2ccc(N3CCOCC3)c(NC(=O)c3ccccc3Br)c2)cc1 -3.92%, Cn1c(=O)c2c(-c3cccc(Br)c3)c(C#N)c(N)nc2n(C)c1=O 2.05%, Cc1cc(=O)oc(C)c1C(=O)N1CCCCC1 -21.2%, COC(=O)c1sc(C(F)(F)F)c(-c2ccccc2)c1S(=O)(=O)N(C)C 0.56%, COC(=O)c1noc(C)c1-c1ccnn1C(=O)c1ccc(Cl)cc1 14.2%, O=C(O)/C=C/c1cn(Cc2ccccc2)nc1-c1cccs1 -5.27%, C/C(=N\NC(=S)NCc1ccccc1)C1CCCCC1 -4.43%, O=C(O)CSc1nccc2ccccc12 -3.99%, CSc1nc(-c2ccco2)nn1C(=O)CCc1ccccc1 -9.9%, CCn1c2ccccc2c2cc(CC(N)=O)ccc21 0.83%, Cc1ccc(Nc2nc(N)nc(CN3CCN(Cc4ccccc4)CC3)n2)cc1Cl -2.25%, O=C(CSc1ccccc1)Nc1ccc(NC(=O)c2ccco2)cc1 -26.9%, C=CCNC(=O)c1ccc2c3n(nc2c1)-c1ccc(C)cc1CO3 2.58%, Cn1c2c(c(=O)n(C)c1=O)C1c3ccccc3OCC1C(C)(C)O2 (stereo unspecified) -2.4%, O=c1c(/C=N/O)coc2ccc(Cl)cc12 3.19%, Cc1cc(=O)oc2cc(OCC(=O)Nc3nnc(C4CC4)s3)ccc12 5.43%, CCOCCCNCc1ccc(OCc2ccc(F)cc2)c(OC)c1 -4.94%, Cc1cc(C)n(CC(C)NCc2c(C(=O)N3CCOCC3)nc3c(C)cccn23)n1 (stereo unspecified) 1.63%, Cn1c2ccc(F)cc2c2nnc(NN)nc21 3.58%, O=S(=O)(c1ccc(NC(=S)NN=C(C2CC2)C2CC2)cc1)N1CCOCC1 -9.15%, O=C(CN1CCN(C/C=C/c2ccccc2)CC1)Nc1ccc(F)cc1F 0.73%, COc1cccc(NC(=O)c2ccccc2SC)c1 -2.44%, O=C(CSc1nnc(-c2cccnc2)n1Cc1ccco1)c1ccc(Cl)cc1 -15.7%, Cc1c(C(=O)N(Cc2ccccc2)Cc2cccnc2)cnn1-c1ccc(F)cc1 -6%, Cc1cc(C(=O)NCCc2ccc(Cl)cc2)n(-c2ccccc2)n1 0.87%, O=C(Nc1ncccn1)c1cccs1 -0.12%, CN1CCN(S(=O)(=O)c2cccc(C(=O)O)c2)CC1 -1.38%, CCCc1ccc(C(=O)[C@@H]2[C@@H](C(C)=O)N3c4ccc(F)cc4C=C[C@@H]3[C@@]23C(=O)Nc2ccccc23)cc1 3.66%, COc1ccc(N2CCC(CNC(=S)Nc3c(C)cccc3C)C2)cc1 (stereo unspecified) -0.97%, CC(C)(C)OC(=O)NCCCCCC(=O)N/N=C/c1coc2ccccc2c1=O -0.18%, O=C(Cn1c[n+](CC(=O)c2ccc([N+](=O)[O-])cc2)cn1)c1ccc([N+](=O)[O-])cc1 -1.7%, Cc1ccc(C(O)P(=O)(OC(C)C)c2ccc(N(C)C)cc2)cc1 (stereo unspecified) -0.37%, COc1cc(OC)cc(/C(N)=N/O)c1 -2.69%, O=[N+]([O-])c1cccc2ncccc12 -1.14%, CCc1ccccc1NC(=O)c1cccs1 -5.15%, Cc1ccc(-c2csc(NC(=O)c3cccs3)n2)cc1 -16.5%, Cn1c2c(c(=O)n(C)c1=O)[C@@H]1c3c(ccc4ccccc34)OC[C@@H]1CO2 21.4%, CC(C)C(c1nnnn1C(C)(C)C)N1CCN(Cc2cccnc2)CC1 (stereo unspecified) 4.44%, CCN1CCN(CCCCOc2ccccc2F)CC1 -9.3%, O=C(CN1CCN(Cc2ccccc2)CC1)NC(c1ccccc1)c1ccccc1 -1.99%, Cc1cccn2c(CNCC(C)Oc3cccnc3)c(C(=O)N3CCOCC3)nc12 (stereo unspecified) -2.01%, COc1ccc(C(=O)c2oc3ccc(Br)cc3c2NC(C)=O)cc1 -25.1%, CCN1CCN(c2nc(Nc3cccc(F)c3)nc(N)c2[N+](=O)[O-])CC1 1.83%, COc1cccc(C2Nc3cccc4cccc(c34)N2)c1 -0.21%, Cc1nnc(SCC(=O)N2CCOCC2)[nH]c1=O -13.7%, Cn1nccc1NS(=O)(=O)c1ccc(F)cc1 8.38%, CC(C)c1ccc(NC(=S)NNc2ccc(Cl)c(C(=O)O)c2)cc1 5.6%, COC(=O)c1nc(NC(=O)c2ccc(F)cc2)n[nH]1 1.4%, COc1ccc(NC(=O)C2=NNC(=O)CC2)cc1S(=O)(=O)N1CCCCC1 -2.9%, Cc1cc(=O)[nH]c(SCC(=O)Nc2ccc(Br)cc2)n1 2.46%, COCc1cc(=O)[nH]c(SC)n1 4.7%, CCS(=O)(=O)c1cc([N+](=O)[O-])c(Sc2ccccc2N)s1 3.91%, COc1ccc(-c2noc(-c3ccc(C)cc3)n2)cc1 -5.34%, COC(=O)c1cc(C(=O)OCC(=O)Nc2cc(C)on2)cc([N+](=O)[O-])c1 23.6%, O=C(O)c1ccccc1-c1ccccc1C(=O)Nc1cccc2ccccc12 3.53%, CCSc1nc(C)nc2c1oc1ccccc12 2.97%, COc1ccccc1C1CCN(c2ccc([N+](=O)[O-])cn2)CC1 0.29%, O=C(NCC1CCCO1)/C(=C\c1ccco1)NC(=O)c1ccccc1 (stereo unspecified) -1.75%, COC(=O)c1ccc(NC(=O)c2ccco2)cc1 -16.9%, COc1ccc(C(=O)Nc2cccc(S(C)(=O)=O)c2)cc1 9.53%, Cc1ccnc(N2CCCC(C(=O)Nc3cc(F)ccc3C)C2)n1 (stereo unspecified) -31.1%, COCc1cc(=O)[nH]c(-c2ccc(C(F)(F)F)cc2)n1 -1.98%, CCN(CC)c1ccc(/C=N/NC(=O)c2cnccn2)c(O)c1 -3.69%, O=C(CS(=O)(=O)c1cn(Cc2cccc(F)c2)c2ccccc12)N1CCCCC1 -11.7%, O=C(NC1CCCCC1)c1cc(C2CC2)on1 -1.29%, CCOc1ccccc1NC(=O)Nc1cc(OC)ccc1OC -0.87%, COc1cccc(NC(=O)CS(=O)(=O)c2cn(CC(=O)N3CCOCC3)c3ccccc23)c1 -2.04%, COC(=O)c1sccc1NC(=O)CC1C(=O)NCCN1C(=O)Nc1ccc(F)cc1F (stereo unspecified) -1.42%

inhibition, active:
COC(=O)Cn1cc(C(=O)c2cccs2)c2ccccc21 40.6%, Cc1onc(NC(=O)c2ccc([N+](=O)[O-])o2)c1Br 47.1%, CCOC(=O)CN(C)S(=O)(=O)c1ccc(-c2cc(C(=O)OC)sc2C(F)(F)F)cc1 74.9%, O=C(Nc1n[nH]c(C(F)(F)F)n1)c1cccs1 40.9%, O=C(Nc1ccc(Cl)cc1)Nc1ccc(Oc2cccnc2)nc1 62.9%, CC1CC(C)CN(S(=O)(=O)c2cccc(C(=O)N3C(=O)c4cccc(N)c4C3=O)c2)C1 (stereo unspecified) 83.1%, C=CCNc1cnn(-c2ccc(C)cc2)c(=O)c1Cl 58%, Cc1nc(SCC(=O)N2CCc3ccccc3C2)c2c(C)c(C)sc2n1 59.1%, O=C(O)C#Cc1cccc2ccccc12 42.9%, C(=C\c1ccccc1)/CSc1nnc(-c2cccnc2)n1Cc1ccco1 59.8%, CC(C)=C(NC(=O)c1ccccc1)C(=O)N/N=C(\C)c1ccccc1O 48.4%, COC(=O)c1oc2ccc(Br)cc2c1NC(C)=O 41.8%, Cc1nc2sc(C(=O)c3ccccc3)c(N)c2c2c1CCCC2 44%, COc1cc(C(=O)N2CCN(C/C=C/c3ccccc3)CC2)cc(OC)c1C 46.4%, COC(=O)c1nc(NC(=O)c2ccccc2)n[nH]1 45%, Cc1oc(CC(C)C)c(CN2CCCC2)c1C(=O)O 40.4%, O=C(O)Cc1ccc(NC(=O)C2CCCCC2C(=O)O)cc1 (stereo unspecified) 46.5%, O=C(CS(=O)(=O)c1cn(Cc2ccc(Cl)cc2)c2ccccc12)N1CCOCC1 47%, O=C(c1cnn2ccccc12)N1CCc2ccccc21 68.7%, NC(=O)Cc1ccc2c(c1)[nH]c1ccccc12 49.5%, CS(=O)(=O)N(CC(=O)Nc1ccc(F)cc1F)c1cccc([N+](=O)[O-])c1 62.8%
